A selection: hits, their analogues and other compounds. The true share with any hit is near 19%.
KB-V1 cytotox: kills drug-selected multidrug resistant KB-V1 cells; Potency, µM (titrated, usually from 46.1 µM), actives largely listed as cytotoxic; KB-V1 MDR cells viability, CellTiter-Glo, 72 h; 400,000 tested, 3.4% active; AID 1347076; note: nearly all actives have a fitted effect of over 60% in size
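KB-V1 cells (P-gp-expressing MDR subline of KB-3-1) in phenol-red-free DMEM with 10% FBS were exposed to library compounds over a concentration series for 72 h at 37 degrees C. Viability read by CellTiter-Glo luminescence; concentration-effect curves fitted after normalization.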
HT1080 IDH1KD tx: HT-1080 IDH1 knockdown cell toxicity (counter line); HT-1080 IDH1 knockdown viability, ATP luminescence, 48 h; Potency, µM (doses to about 46.1 µM), inactives show at the top dose activity, negative = toxicity, hits mostly cytotoxic; 360,000 tested, 2% active;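 note: 0% = DMSO wells and -100% = cell-free medium wells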
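Using the IDH1-knockdown HT-1080 line run in the same batch and compound series as the NT line, viability after 48 h at 37 °C was determined by CellTiter-Glo luminescence and expressed as % activity.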
HT1080-NT tox: kills 2HG-producing HT-1080-NT fibrosarcoma cells | HT-1080-NT fibrosarcoma viability, CellTiter-Glo ATP luminescence, 48 h | Potency, µM (series often up to 46.1 µM), for the others: top-dose activity, negative = less viability, hits mostly cytotoxic | 360,000 tested, 1.6% active | AID 686970;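 note: NT is the 2HG producing partner of a matched IDH1 knockdown line; 0% = DMSO-treated cells and -100% = media-only wells without cells; nearly all actives have a fitted effect of over 55% in size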
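Fibrosarcoma NT cells, 750 per well in 5% FBS RPMI, were exposed to compound for 48 hours. Viability: CellTiter-Glo luminescence.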
DT40 TDP1 CPT: DT40-hTDP1 cell growth loss with CPT. chicken DT40 Tdp1-/-;hTDP1 cells + 20 nM CPT, ATP luminescence, 48 h. 420,000 tested, 12% active. AID 686979. Potency, µM (doses to about 46.2 µM), without a hit: at the highest dose activity change, negative = growth inhibition, hits mostly inhibitors; note: nearly all actives have a fitted effect of over 55% in size
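Cell growth measured by CellTiter-Glo luminescence after a minimum 48 h, 37 C compound exposure with 20 nM CPT in Tdp1-knockout DT40 cells stably expressing hTDP1, seeded 400/well; qHTS titration format.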
DT40 TDP1 no CPT: qHTS for Inhibitors of human tyrosyl-DNA phosphodiesterase 1 (TDP1): qHTS in cells in absence of CPT | 420,000 tested, 15% active | DT40 Tdp1-/- hTDP1 cells, no CPT, ATP luminescence, 48 h | Potency, µM (top dose mostly 46.2 µM), without a hit: top-dose activity change, negative = growth inhibition, hits mostly inhibitors | AID 686978, 2013; note: nearly all actives have a fitted effect of over 55% in size
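No-CPT arm: Tdp1-/-;hTDP1 DT40 cells (400/well) plus compounds, incubated ≥48 hr at 37 °C. Readout CellTiter-Glo luminescence.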
KB-3-1 cytotox: KB-3-1 parental cell cytotoxicity; AID 1347075; 400,000 tested, 1.4% active; Potency, µM (doses to about 46.1 µM), usual class: cytotoxic; KB-3-1 viability, CellTiter-Glo ATP luminescence, 72 h; note: nearly all actives have a fitted effect of over 60% in size
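Cytotoxicity measured as CellTiter-Glo luminescence after 72 h at 37 C. Compound titrations were pinned onto drug-naive KB-3-1 parental adenocarcinoma cells grown in DMEM with 10% FBS, and normalized data fitted to concentration-response curves.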
* marks the source's active call; other numbers are inactive results; i = inactive; u = inconclusive; x = no result given; [ ] = dose if it differs, or a comment. Calls come from the whole dose curve; as a rule, active = well fitted curve in the direction sought with a large enough effect; inconclusive = small, poorly fitted or top-dose-only effect, or another doubt; inactive = no such curve, though single readings can be large; an effect the other way counts as inactive or inconclusive. Unless noted, % is set by controls: 0 for no effect and ±100 for the full control effect; potency is the fitted concentration of half-maximal effect.

SMILES	KB-V1 cytotox	HT1080 IDH1KD tx	HT1080-NT tox	DT40 TDP1 CPT	DT40 TDP1 no CPT	KB-3-1 cytotox
Cn1cccc1C(=O)N1CCN(c2cccc(C(F)(F)F)c2)CC1	15µM*	10%	4%	u	u	i
Cc1ccc(C)c(Cn2c3ccccc3c3cnn(CC(=O)NCCc4ccccc4)c(=O)c32)c1	i	x	x	u	-21%	i
CCOc1ccc(S(=O)(=O)N2CCN(C(=O)c3cc4c(s3)CCCC4)CC2)cc1	3.3µM*	-1%	-3%	16µM*	u	12µM*
Cc1cccc(Cn2c(=O)n(Cc3ccccc3)c(=O)c3sc4ccccc4c32)c1	i	x	x	u	23µM*	i
Cc1nc2ccccc2c(=O)n1CCc1ccccc1	i	11%	11%	u	u	i
COC(C[C@H]1O[C@@H]1C(=O)COCc1ccccc1)OC	i	-11%	-2%	4.1µM*	4.6µM*	i
COC(=O)[C@@]1(Sc2ccc(C)cc2)CC(=O)N(c2ccc(Cl)cc2)[C@@H]1c1ccccc1	u	9%	16%	u	21µM*	i
CC1NC(C)(C)Cc2c1ccc1ccccc21 (configuration not stated)	u	-29%	-15%	-3%	1%	i
CC1(C(=O)NS(=O)(=O)Cc2ccccc2C(F)(F)F)CCN1C(=O)Cc1cccs1 (configuration not stated)	i	0%	0%	u	-15%	i
CN(C)S(=O)(=O)c1ccc(S(=O)(=O)N(Cc2ccco2)Cc2ccccc2Cl)cc1	i	5%	4%	21µM*	16µM*	i
CCOc1cc(C)c(-c2onc(C(F)(F)F)c2-c2csc(C)n2)c(O)c1	13µM*	u	u	u	u	u
COc1ccc(CCNC(=O)C(F)(F)F)cc1S(N)(=O)=O	i	5%	0%	8%	-4%	i
CCSC1=C(C#N)C(c2ccccc2OC)CC(=O)N1 (configuration not stated)	i	-2%	-4%	u	-23%	i
OCCN(CCO)c1ccc(/C=C/c2ccnc3ccccc23)cc1	13µM*	x	x	8.9µM*	14µM*	u
CCOC(=O)c1c(C)[nH]c(C(=O)OCC(=O)Nc2sc(C(=O)N(C)C)c(C)c2C(=O)OCC)c1C	u	-1%	-11%	u	23µM*	i
CCc1nnc(N2C(=O)c3ccc(Oc4ccc([N+](=O)[O-])cc4)cc3C2=O)s1	i	4%	4%	u	u	i
COc1cc(C(=O)N2CCNC(=O)C2CC(=O)Nc2ccc(C)c(C)c2)cc(OC)c1OC (configuration not stated)	u	x	x	-1%	-18%	i
Cc1ccc(-c2csc3ncnc(SCC(N)=O)c23)cc1	u	-25%	-18%	u	u	i
CC(OC(=O)CNC(=O)c1ccc(F)cc1)C(=O)Nc1ccc(S(=O)(=O)N2CCOCC2)cc1 (configuration not stated)	i	7%	u	-5%	3%	i
COc1ccc(/C=C2\SC(N3CCCCC3)=NC2=O)cc1OC	i	-5%	-6%	-17%	21µM*	i
NC(=O)C1CCN(c2ncc(-c3ccc4c(c3)OCCO4)s2)CC1	i	x	x	x	x	i
Cc1nc(NCc2ccco2)c2c3c(sc2n1)CCC3	i	u	u	13µM*	13µM*	u
CCc1ccc(NC(=O)CSc2nc(C)c(C(=O)Nc3ccc(Cl)cc3)c(-c3ccc(OC)cc3)c2C#N)cc1	i	x	x	u	1%	i
O=C(Cn1c(=O)nc(-c2ccccc2)c2ccccc21)NCCc1ccccc1	x	x	x	5%	-2%	x
COc1cccc(CNC(=S)Nc2ccc3c(c2)c(=O)n(C)n3Cc2ccc(F)cc2)c1	i	0%	u	u	-26%	i
SMILES	KB-V1 cytotox	HT1080 IDH1KD tx	HT1080-NT tox	DT40 TDP1 CPT	DT40 TDP1 no CPT	KB-3-1 cytotox
O=C(Cn1ccc(=O)[nH]c1=O)c1ccc([N+](=O)[O-])o1	i	u	u	5.2µM*	2.1µM*	i
C=CCN=c1scc(-c2ccco2)n1/N=C/c1ccc(O)c(O)c1O	u	-24%	u	10µM*	5.8µM*	u
CC(=O)Nc1ccc(NC(=O)C(C)OC(=O)c2ccc(S(=O)(=O)N3CCCCC3)cc2)cc1 (configuration not stated)	i	u	23µM*	2%	u	i
COc1ccc2c(c1)OC[C@H]1[C@H]2N2C(=O)c3ccc(C)cc3NC(=O)[C@@]2(C)[C@H]1c1ccccc1	i	u	-25%	23µM*	u	i
Cc1ccc(-c2n[nH]c(=S)n2Cc2ccccc2)cc1	u	u	u	-28%	-22%	i
CCN(CC)CCn1nc2c3c(cccc3c1=O)-c1ccccc1-2	5.8µM*	21µM*	15µM*	0.52µM*	0.016µM*	u
Cc1ccc(C(=O)Nc2cc(C(F)(F)F)ccc2N2CCCCC2)cc1[N+](=O)[O-]	i	4%	9%	18µM*	21µM*	i
O=[N+]([O-])c1ccc(N2CCN(c3ccccc3F)CC2)c(S(=O)(=O)N2CCOCC2)c1	7.3µM*	0%	-7%	-25%	u	i
COC(=O)c1ccc(NC(=O)C(=O)N2CCN(C(=S)Nc3ccc(C)cc3)CC2)cc1	i	-11%	6%	4%	-8%	i
CCN(CC)c1ccc(NC(=O)c2ccccn2)cc1S(=O)(=O)Nc1ccccc1OC	u	-15%	0%	16µM*	21µM*	i
CC(=O)c1ccc(N2CCN(c3nc4c(S(=O)(=O)c5ccc(C)c(C)c5)nnn4c4ccc(Cl)cc34)CC2)cc1	i	x	x	0%	0%	i
Cc1cc2nc(Sc3c([N+](=O)[O-])nc(C)n3Cc3ccccc3)[nH]c2cc1C	i	u	u	7.3µM*	12µM*	u
c1cnc(N2CCN(c3cnccn3)CC2)nc1	i	5%	3%	u	5%	i
Cc1cc(N2CCN(c3ncccn3)CC2)nc2c(C)cccc12	i	-12%	-22%	u	15µM*	i
CCCN(CCC)C(=O)Cn1c(=O)c2ccccc2n2c(=S)sc(-c3ccccc3C)c12	u	22%	24%	10µM*	15µM*	i
COCCNC(=O)Cn1cc(/C=C(\C#N)C(=O)NC2CCCC2)c2ccccc21	i	-1%	1%	-1%	u	i
CCN(CC)S(=O)(=O)c1ccc(N2CCOCC2)c(NC(=O)C(C)(C)C)c1	i	6%	-1%	u	-16%	i

Screening data as filed in PubChem.
